{"source": "PubChem BioAssay AID588675", "about": "(Johns Hopkins Ion Channel Center, 2011)", "note": "Among all 310,000 compounds or so, about 1,900 (0.61%) were called active.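 How the source made its calls: active means plate-corrected calcium response at least 3 library SD above typical, normal starting fluorescence, not activating the receptor alone; inactive means the rest.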 Many of the other results were omitted from the sample, so actives are more common in it than they were."}
{"molecular_target": "Mas-related G-protein coupled receptor member X1 (Homo sapiens) (UniProt Q96LB2)", "sequence (Q96LB2 whole entry, looked up)": "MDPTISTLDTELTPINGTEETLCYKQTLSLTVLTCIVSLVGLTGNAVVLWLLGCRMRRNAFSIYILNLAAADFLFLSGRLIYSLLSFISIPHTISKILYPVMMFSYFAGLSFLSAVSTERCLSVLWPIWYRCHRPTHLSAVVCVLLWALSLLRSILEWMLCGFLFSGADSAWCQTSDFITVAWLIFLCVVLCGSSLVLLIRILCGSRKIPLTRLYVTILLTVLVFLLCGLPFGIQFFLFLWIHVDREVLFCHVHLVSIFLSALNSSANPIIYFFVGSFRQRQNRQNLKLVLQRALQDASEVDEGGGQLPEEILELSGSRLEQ", "assay": "positive allosteric modulators of MrgX1, primary screen, HEK293 cells, Fluo-4 calcium flux (AID 588675);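 further: compound read alongside a low EC10 to EC30 dose of BAM8-22 agonist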;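 on B-score: peak minus trough fluorescence over baseline measured at the second addition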", "conditions": "MrgX1-HEK293, Fluo-4 calcium flux, FDSS, at 10 µM; stronger effect = higher value"}
{"smiles": "CC[C@H]1CC2CN3CCc4c([nH]c5ccccc45)C(C(=O)OC)(C2)C13", "note": "(stereo not given in full)", "B-score": "13 (active)"}
{"smiles": "CC1CCCCN1Cc1cccnc1", "note": "(stereo not given)", "B-score": "inactive"}
{"smiles": "C=CCN1C(=O)C2(C(C(=O)OCC)=C(N)Oc3c2c(=O)oc2ccccc32)c2ccccc21", "note": "(stereo not given)", "B-score": "27.7 (active)"}
{"smiles": "CN(C)C(=O)Oc1ccc2c(c1)O/C(=C\\c1ccccc1)C2=O", "B-score": "inactive"}
{"smiles": "COc1ccc(S(=O)(=O)NCc2ccc(C(=O)N3CCC4(CC3)OCCO4)cc2)cc1", "B-score": "inactive"}
{"smiles": "Cc1nc2ccccn2c1P(=S)(N1CCCCC1)N1CCCCC1", "B-score": "13.5 (active)"}
{"smiles": "CN1CCc2cc3c(cc2[C@H]1[C@@H]1OC(=O)c2c1ccc1c2OCO1)OCO3", "B-score": "inactive"}
{"smiles": "CN(C)C(=O)Oc1ccc(OCc2cccc[n+]2C)cc1", "B-score": "inactive"}
{"smiles": "CCOc1cccc(=NC2CCCCC2)c2c(C)[nH]c(C)c12", "B-score": "inactive"}
{"smiles": "O=C(COC(=O)c1ccccc1)Nc1ccc(Cl)cc1C(=O)c1ccccc1", "B-score": "inactive"}
{"smiles": "O=Cc1cn(Cc2ccc(F)cc2Cl)c2ccccc12", "B-score": "inactive"}
{"smiles": "c1ccc(CC2CCCCN2)cc1", "note": "(stereo not given)", "B-score": "inactive"}
{"smiles": "CCOC(=O)CC1=C(C(=O)OCC)C2(C(=O)N1)C(C(=O)OC)=C(N)Oc1ccccc12", "note": "(stereo not given)", "B-score": "inactive"}
{"smiles": "COC(=O)CN1C(=O)C2(C(C(=O)OC)=C(N)Oc3ccccc32)C2=C1CC(C)(C)CC2=O", "note": "(stereo not given)", "B-score": "inactive"}
{"smiles": "Cc1ccc(-c2nn(CCC#N)cc2C(=O)O)cc1C", "B-score": "inactive"}
